Measurements: ChEMBL document CHEMBL3988442, “University of Dundee, Small-Polar-MMV Screening Library” (2021)
Hit rate of the full screen: of about 48,000 compounds, about 13,000 (27%) showed an effect of 50% or more. The list shows a part of the results.

Each molecule was assayed on Wolbachia pipientis (assay: Anti-Wolbachia Cell-Based Screen). Conditions: 5 µM.
Format: functional
Parameters: scale not given: in the data most compounds retested in dose-response had high values

Row | Compound | Percent Effect [%]
1 | COCCN(CC(F)F)c1cc(C(F)(F)F)nc2ncnn12 | -7.811
2 | Cc1ccc(Cc2sc(NC(=O)C(C)S(C)(=O)=O)nc2C)cc1 (configuration not stated) | -9.615
3 | Cn1cc(S(=O)(=O)NC(=O)C2(c3cccc(Cl)c3)CC2)cn1 | 9.889
4 | CN(C)C(C(=O)NCCn1cccc1)c1cccc(F)c1 (configuration not stated) | 1.101
5 | Cc1sc2nc(CCN)nc(N3CCC(N4CCCC4)CC3)c2c1C | -8.408
6 | CC(C)NC(=O)N[C@H]1C[C@@H](c2nc(-c3ccncc3)no2)N(C)C1 | -7.5
7 | Cc1cc(C)n(CC2CCCCN2C(=O)c2ccc(C(N)=O)cc2)n1 (configuration not stated) | 111.1
8 | Cc1c(C2c3nc[nH]c3CCN2CCOCc2ccccc2)cnn1C (configuration not stated) | 5.205
9 | CC(C)c1nn(C)c(N(C)C)c1CNCCC(=O)NC1CCCCC1 | 102.1
10 | CN1CC(C(=O)NCCc2ccc3c(c2)OCO3)CC1=O (configuration not stated) | 94.15
11 | CNC(=O)[C@@H]1CC[C@@H]2[C@@H](CCN2Cc2ccccc2F)O1.O=C(O)C(F)(F)F | -4.389
12 | Cc1noc(C)c1Cn1cc(I)cc(C)c1=O | 13.31
13 | CCc1cc(N2CCC(N[C@@H]3CS(=O)(=O)C[C@H]3O)CC2)nc(N(C)C)n1 | -8.378
14 | CC(C)C(Sc1ccccc1)C(=O)N(C)Cc1nnc2n1CCC2 (configuration not stated) | 14.25
15 | Cn1cc(S(=O)(=O)Nc2ccc3[nH]c(C4CCC4)nc3c2)cn1 | -3.023
16 | O=C(c1ccc2c(c1)[nH]c(=O)n2C1CCCC1)N1CCCSCC1 | -3.459
17 | Fc1cnc(N2CCn3c(CN4CCCC4)nnc3C2)nc1.O=C(O)C(F)(F)F | -4.314
18 | Cc1oc(C)c(C(=O)NCc2cccc(NC(=O)CN(C)C)c2)c1C | 14.93
19 | OC(CNc1ccc(Cl)cn1)CN1CCOCC1 (configuration not stated) | -5.222
20 | CCCS(=O)(=O)N1CCC2(CN(c3cnn(C)c3)C(=O)CN2C)C1.O=C(O)C(F)(F)F (configuration not stated) | -3.589
21 | CCCN1CCC(N2CCN(c3cc(C)nc(C)c3)CC2)CC1 | -11.77
22 | Cc1nc(-c2ccccc2C(=O)O)cc(C2CCN(C(C)C)C2)n1 (configuration not stated) | 107.2
23 | CC(=O)N1CCN([C@@H]2CN(C(=O)c3ccccc3C)C[C@H]2O)CC1 | 166

Row | Compound | Percent Effect [%]
24 | O=C(c1ccno1)N1C[C@@H](F)[C@@H](OCc2nc3ccccc3o2)C1 | 6.473
25 | COCCN(C)C[C@@H]1CN(c2nc(C)cc(C)n2)C[C@@H]1CO | 106.7
26 | CCN1CCn2c(C)cnc2C12CCN(C(=O)Cc1ccccc1)CC2.O=C(O)C(F)(F)F.O=C(O)C(F)(F)F | 97.89
27 | O=C(NCCn1ccnc1-c1cc2n(n1)CCNC2)c1ccncc1 | -6.247
28 | CCN1CC2(CCN(CCOCCO)CC2)CC(c2ccccc2)C1=O (configuration not stated) | 6.251
29 | CCCN1C[C@H]2CC[C@@H]1CN(Cc1ccc(Cn3cccn3)cc1)C2 | -13.63
30 | O=C(N[C@@H]1CCNC[C@H]1O)c1ccc(-c2ccc(F)cc2)cc1 | 15.94
31 | COc1cc2nc(C)n(CC(=O)O)c(=O)c2cc1OC | 17.35
32 | Cc1nc2c(c(C)c1CC(=O)Nc1cccc(C#N)c1)c(=O)[nH]n2C | -6.097
33 | CCc1c(C)sc2ncnc(N3CC[C@@H](N4CCC(O)CC4)[C@H](O)C3)c12 | -2.578
34 | CC(NCC1CCN(CCO)CC1)c1cccnc1 (configuration not stated) | -1.701
35 | CN1CCN(C2CCN(CCCOc3ccc(F)cc3)CC2)C1=O | 81.83
36 | CCS(=O)(=O)CC(=O)Nc1c(C)cnn1Cc1cc(F)ccc1F | -26.81
37 | c1cncc(CCc2nc(C3CC3)nn2-c2ccc3c(c2)OCCO3)c1 | -5.22
38 | Cc1cc(=O)c(C(=O)Nc2cccc(CCN3CCCC3)c2)c[nH]1 | -5.108
39 | COc1cccc2c1N(Cc1nc(C3CC3)no1)CCC2 | -12.66
40 | COc1ccc(-c2n[nH]cc2CN(C)CCC2CCOCC2)cc1F | -12.67
41 | O=C(NCCc1cccs1)[C@]12COC[C@H]1CN(Cc1ccncc1)C2.O=C(O)C(F)(F)F.O=C(O)C(F)(F)F | -23.54
42 | O=S(=O)(CC1CCCCC1)NCc1ccnc(O)c1 | -10.25
43 | Nc1cc(C(=O)NCC2CCN(Cc3ccncc3F)C2)ccn1 (configuration not stated) | -104.6
44 | CN(C)S(=O)(=O)c1ccc(CN2CCCC2CO)o1 (configuration not stated) | -8.26
45 | O=C(CNC(=O)C1CC1)NCC(F)(F)F | -16.51
46 | COCc1noc(Cn2ncn3cccc3c2=O)n1 | -2.273

Row | Compound | Percent Effect [%]
47 | COc1ccccc1OC1CCN(C(=O)c2cccc(O)c2C)CC1 | 0.8848
48 | O=C(C1=CCCC1)N1C[C@@H]2COC[C@]2(COCC2CC2)C1 | 119
49 | Cn1cccc1C(=O)N[C@@H]1CN(Cc2ccsc2)[C@@H]2COC[C@@H]21.O=C(O)C(F)(F)F | -6.344
50 | Cc1cccc2c1OCCCC2NCc1nnc2n1CCCCC2 (configuration not stated) | -7.858
51 | COCCCN(C)c1nc(-c2ccncc2)nc2c1CCN(C(C)=O)C2 | 7.228
52 | Cn1cc(C2(C)CN(C(=O)Nc3ccccc3F)CCO2)cn1 (configuration not stated) | 1.448
53 | CC(C)(C)c1n[nH]c(C2CN(CCc3ccncc3)CCO2)n1 (configuration not stated) | 18.66
54 | CSc1nccn1-c1cccc(C(=O)NCCN2CCS(=O)(=O)CC2)c1 | 100.7
55 | CC(Nc1nc2c(cnn2C)c(=O)[nH]1)c1ccc2c(c1)CCCC2 (configuration not stated) | 4.227
56 | CC(C)C(=O)N1CCC[C@]2(C(=O)N(C)C)CN(c3ccccn3)C[C@@H]2C1.O=C(O)C(F)(F)F | 109.6
57 | COc1cc2[nH]c(C(=O)O)cc2c(OC)c1C | 98.44
58 | O=C(Cn1[nH]c2ccccc2c1=O)N1CCCC(CC2CC2)(C(=O)O)C1 (configuration not stated) | -7.331
59 | Cc1cc(C)n(CC2CCCN2CC(=O)NC2CCOCC2)n1 (configuration not stated) | -0.8879
60 | CC(C)C[C@H](NC(=O)Cc1csc(-c2cccc(Cl)c2)n1)C(=O)O | 111.7
61 | CC(=O)NCCNC(=O)NCc1ccc(Br)cc1Cl | -4.256
62 | CN(CC(=O)NCCc1ccccn1)C(=O)c1cccs1 | 94.6
63 | NC(=O)CN1CCCC(c2ccnc(Nc3ncccn3)c2)C1 (configuration not stated) | 104.7
64 | Cc1cc(CNC(=O)NCC(O)c2cccc(C(F)(F)F)c2)no1 (configuration not stated) | -1.276
65 | O=C(CCCn1cncn1)N1CCC2(CCCN(C3CCCC3)C2=O)C1 (configuration not stated) | -21.81
66 | CC(C)(C)OC(=O)NC1CCCN(Cc2cccs2)C1 (configuration not stated) | 5.758
67 | CCc1ccc2nc(C)cc(C(=O)NC3CCNC3=O)c2c1 (configuration not stated) | 1.98
68 | Cc1nnc(N2CCOC(C)(C(=O)NC3CCCC3)C2)c2ccccc12 (configuration not stated) | 100.6
69 | CC(C)N1[C@H](Cn2cncn2)C[C@@H]2CN(Cc3nccn3C)CC[C@@H]21.O=C(O)C(F)(F)F.O=C(O)C(F)(F)F.O=C(O)C(F)(F)F | 2.762

Row | Compound | Percent Effect [%]
70 | Cc1ccsc1C(=O)N1CC(C(=O)NC(C)C)C2(CCOCC2)C1 (configuration not stated) | 2.071
71 | CS(=O)(=O)c1ccc(CNC2CCCN(c3cccnn3)C2)cc1 (configuration not stated) | 6.689
72 | CC(C)CN1CCc2[nH]cnc2C12CCN(C(=O)c1cnn(C)c1)CC2 | 18.71
73 | O=C1CC[C@H]2CN(Cc3cccc(F)c3)CC[C@H]2N1CCc1c[nH]cn1 | -2.492
74 | Cc1nc(-c2ccco2)ccc1C(=O)N1CCc2nnc(N)cc2C1 | -5.155
75 | CCC1=N[C@@]2(CC[C@@H]3CN(S(C)(=O)=O)C[C@@H]32)C(=O)N1CC(C)C | -16.48
76 | CC(C)COC1CCN(C(=O)c2cc3ccccc3c(=O)[nH]2)CC1 | -14.3
77 | CN1CCC(NC(=O)c2cc(Br)cc(Cl)c2O)C1=O (configuration not stated) | 91.47
78 | COc1ccccc1C(=O)N1CC(Cc2nccc3ccn(C)c23)C1 | -2.36
79 | CCC(CC)C(=O)NCCC(=O)N1CCN(c2ccccn2)CC1 | 117
80 | CC(C)C(C)N(C)Cc1nnc(-c2ccc(Br)s2)o1 (configuration not stated) | 27.84
81 | CS(=O)(=O)NC[C@H]1OC[C@@H]2CCN(Cc3ccc(F)cc3)C[C@@H]21.O=C(O)C(F)(F)F | -22.2
82 | CC(C)Cc1cc(C(=O)NCC2CCCN(Cc3ccco3)C2)on1 (configuration not stated) | 50.17
83 | CN(Cc1n[nH]c2c1CCCC2)c1cc(N2CCOCC2)nc(N)n1 | 14.47
84 | O=C(O)C(F)(F)F.O=S(=O)(C1CC1)N1CCO[C@@H]2CC(COCc3cccnc3)C[C@H]21 (some centres not stated) | 111.9
85 | CC[C@H](C)[C@H](N)C(=O)N1CC(=O)c2sc(NCc3ccccc3)nc2C1 | 97.62
86 | CCCOc1ccc(C(=O)N[C@@H]2CCNC[C@H]2O)cc1Cl | 4.821
87 | CC(C)CC(=O)N1CCC(Nc2nc(O)cc(-c3ccsc3)n2)CC1 | 93.38
88 | CN(C)CCNc1cc(-c2ccc[nH]c2=O)c2cc[nH]c2n1 | 6.813
89 | CCCNC(=O)CN1CCOC(c2ccc(Br)cc2)C1 (configuration not stated) | -1.206
90 | CC(C)(NS(C)(=O)=O)c1nc(-c2ccc(F)c(F)c2)no1 | 108
91 | Cl.c1ccc(-c2ccc(C3CNCCO3)nc2)cc1 (configuration not stated) | -0.3347
92 | Cc1ccc(C2CCCCCN2Cc2cn(C)nc2C)cc1 (configuration not stated) | 6.787
